Assay outcomes (PubChem)
MITF TRPM1 inh – MITF TRPM1 promoter inhibition in SK-MEL-5 cells; 0.83% of 330,000 active; SK-MEL-5 TRPM1 promoter luciferase, 24 h; inhibition, % at 12.5 µM;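 active = mean inhibition across replicates of 60% or more, whatever share of single replicates reaches that level; inconclusive = some that reach 60%, reason not given; inactive = mean inhibition across replicates below 60%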
esBAF inh – blocks esBAF chromatin remodeling in mouse ES cells | Bmi1-luciferase knock-in reporter, 24 h; 100% = twice the neutral-well signal | reporter increase, % at 12.5 µM | 2% of 350,000 active; in the data active = activation above about 40%; inconclusive = no clear call, values can overlap the other calls;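 note: 0% = median of the plate's neutral control wells and 100% = double that signal; a rise in the Bmi1 reporter signal indicates esBAF inhibition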
MITF act – increases MITF-driven TRPM1 promoter luciferase signal; 0.75% of 300,000 active; activation, % at 12.5 µM; SK-MEL-5 TRPM1-promoter luciferase, 24 h; % of positive control, neutral wells = 0;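 active = mean activation of at least 80% with every replicate also reaching 80%; inconclusive = mean reaches 80% but some replicate falls short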;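 note: 0% = neutral control wells and 100% = parthenolide positive control wells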
EWS-Fli inh – inhibitors of EWS/Fli oncoprotein transcriptional activity; 0.67% of 350,000 active; AID 651661; inhibition, % at 12.6 µM; A673 NR0B1-luciferase reporter, viability-normalised;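 active = mean inhibition of at least 50% after viability correction, with every replicate also passing that limit; inconclusive = mean reaches 50% but only one of two replicates passes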;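 note: firefly luciferase signal divided by Alamar Blue viability fluorescence both relative to DMSO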
PAX8 reporter – inhibitors of PAX8 transcriptional activity in RMG-I cells | RMG-I TPO-luciferase reporter, SteadyGlo, 24 h | inhibition, % at 12.6 µM | 1.2% of 360,000 active;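 active = mean replicate inhibition at least 60% with every replicate also reaching 60%; inconclusive = only one of the two criteria is met; inactive = mean below 60% and not all replicates reaching 60%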;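 note: luciferase light reporting Pax8 driven TPO promoter activity; plate controls were median of neutral control wells for no effect and mitoxantrone controls for full effect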
Wnt bcat act – activators of Wnt/beta-catenin signaling. Wnt/beta-catenin reporter cell assay, activator, plate reader. activation, % at 9.35 µM. 1.2% of 300,000 active. AID 743398; in the data active = activation above about 30%, passing the limit was not always enough; inconclusive = no clear call, values can overlap the other calls;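 note: 0% = neutral control wells and 100% = positive control wells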
Active calls of the source: *; ? = inconclusive; nt = not tested or not shown. Shown are actives, neighbours in structure and some others; about 4% of the full set was active somewhere.

SMILES	MITF TRPM1 inh	esBAF inh	MITF act	EWS-Fli inh	PAX8 reporter	Wnt bcat act
COc1cccc(C(=O)COC(=O)c2cccs2)c1	-37	30	43	nt	-195	39*
Cc1ccc(S(=O)(=O)Nc2cccc(-c3ccc(N4CCCCCC4)nn3)c2)c(C)c1	-47	70*	53	-70	-161	-1
C[C@@H]1CCCCO[C@@H](CN(C)Cc2ccc(Cl)c(Cl)c2)[C@H](C)CN([C@H](C)CO)C(=O)c2cc(NS(=O)(=O)c3ccc(F)cc3)ccc2O1	nt	6	nt	27	85*	nt
Cc1cc(C)c2cc(C(=O)Nc3ccccc3)[nH]c2c1	-75	60*	74	-169	-119	25
COc1ccc(NC(=O)Nc2ccc3c(c2)C(=O)N([C@@H](C)CO)C[C@H](C)[C@H](CN(C)Cc2ccc(C(F)(F)F)cc2)OCCCC[C@@H](C)O3)cc1	nt	5	nt	4	57	nt
COC(=O)C[C@H]1C=C[C@H](NC(=O)Nc2ccc(C(F)(F)F)cc2)[C@H](CO)O1	nt	2	nt	-44	-6	nt
CC1=NOC(=O)/C1=C\c1ccc(-c2ccccc2Br)o1	89*	nt	-88	?	?	4
O=C(c1ccccc1F)N1C[C@H]2[C@@H](c3ccccc31)[C@@H](CO)N2C(=O)C1CCCC1	nt	-4	nt	1	5	nt
c1ccc(CNc2nc(NCCc3ccncc3)c3sccc3n2)cc1	nt	-12	nt	16	70*	-2
C[C@H](CO)N1C[C@H](C)[C@H](CN(C)CC2CCCCC2)Oc2ccc(NC(=O)Nc3ccc(F)cc3)cc2CC1=O	nt	-5	nt	60*	9	nt
C[C@@H]1CCCCO[C@H](CN(C)Cc2ccc(C(=O)O)cc2)[C@@H](C)CN([C@H](C)CO)C(=O)c2cc(NS(=O)(=O)c3ccccc3)ccc2O1	nt	1	nt	-12	4	nt
Cc1csc(NC(=O)Cc2ccc(F)cc2)n1	-36	64*	42	-75	-107	-1
CCc1sc(C(=O)Nc2ccc(N3CCOCC3)cc2)cc1C	-51	nt	53	-22	-35	-2
C[C@@H]1CN([C@@H](C)CO)C(=O)c2cc(NC(=O)Nc3ccc(C(F)(F)F)cc3)ccc2O[C@@H](C)CCCCO[C@@H]1CN(C)CC1CCCCC1	nt	5	nt	-12	108*	nt
c1ccc(CCc2nc(-c3ccccn3)no2)cc1	-117	35	128*	nt	nt	nt
CC(=O)C(/C=N/c1cc(-c2ccc(C)cc2)nn1-c1ccccc1)=C(\C)O	-33	nt	42	-111	-203	38*
CC(=O)Nc1cccc(OCc2ccc([N+](=O)[O-])cc2)c1	nt	nt	nt	-80	-140	43*
CN(C)CCCNC(=O)C[C@H]1CC[C@@H]2[C@H](COc3ccc(NC(=O)c4cccc(F)c4)cc3C(=O)N2C)O1	nt	4	nt	-19	-44	nt
O=C(COn1nnc2ccccc21)NCC1CCCCC1	-35	53*	nt	nt	-86	36*
CC=Cc1ccc2n(c1=O)C[C@H]1[C@H](CO)[C@@H](C(=O)N[C@@H](C)c3ccccc3)[C@@H]2N1Cc1ccccc1 (mixture of isomers)	nt	nt	nt	nt	9	nt
COc1ccc(C#Cc2ccc3c(c2)[C@H]2[C@H](CCN2C(=O)c2ccccc2F)[C@H](CO)N3C)cc1	nt	1	nt	0	-33	nt
C[C@@H]1CN([C@H](C)CO)C(=O)c2cc(C3=CCCCC3)cnc2O[C@@H]1CN(C)C(=O)c1ccccn1	nt	0	nt	1	9	nt
CCOC(=O)CSc1nc2cc(OC)ccc2cc1C#N	-167	33	111*	nt	-182	67*
COc1ccccc1CNC(=O)C[C@@H]1C[C@H]2c3cc(NC(=O)NC4CCCC4)ccc3O[C@H]2[C@H](CO)O1	nt	2	nt	9	5	nt
CN(CC(=O)Nc1ccc(F)cc1)C(=O)c1cn(-c2ccccc2)nc1-c1cccs1	5	1	-4	-11	5	2
SMILES	MITF TRPM1 inh	esBAF inh	MITF act	EWS-Fli inh	PAX8 reporter	Wnt bcat act
CC(C)CNC(=O)CSc1nc2nn(-c3ccccc3)c(=O)c-2c2n1CCCCC2	-3	nt	6	2	7	40*
COc1ccc(CN(C)C[C@H]2OCCCC[C@@H](C)Oc3ccc(NS(=O)(=O)c4ccc(C)cc4)cc3C(=O)N([C@H](C)CO)C[C@H]2C)cc1	nt	-4	nt	59*	-4	nt
Cc1ccccc1C(=O)Oc1cccc2c(O)cccc12	2	13	nt	11	-9	-1
COc1ccc(NC(=O)N2CC(=O)N3[C@@H](CO)[C@H](c4ccc(/C=C/c5ccccc5)cc4)[C@@H]3C2)cc1	nt	nt	nt	-7	-16	nt
COCC(=O)Nc1ccc2c(c1)C(=O)N(C)C[C@@H](OC)[C@H](C)CN(C(=O)CN1CCOCC1)[C@H](C)CO2	nt	-1	nt	-15	nt	nt
COc1cccc(NC(=O)c2ccc3c(c2)CCN3S(C)(=O)=O)c1	nt	56*	nt	-89	-79	9
COc1ccc(-c2noc(CCC(=O)O)n2)cc1	-7	nt	4	nt	1	1
C[C@H]1CN([C@@H](C)CO)S(=O)(=O)c2ccc(-c3ccncc3)cc2O[C@@H]1CN(C)Cc1ccncc1	nt	-9	nt	11	nt	nt
CCOC(=O)CSc1nc2cc3c(cc2cc1C#N)OCCO3	-60	nt	61	-86	-92	8
Cc1cccc(C)c1OCc1nc2ccccc2[nH]1	-3	nt	6	4	-2	-2
COc1cccc(-c2ccc([C@H]3[C@H]4CN(C(=O)C5CCC5)CC(=O)N4[C@H]3CO)cc2)c1	nt	nt	nt	-1	2	nt
CC(C)NC(=O)N(C)C[C@@H]1Oc2ccc(NC(=O)CCC(F)(F)F)cc2C(=O)N([C@@H](C)CO)C[C@H]1C	nt	-5	nt	10	-29	nt
O=C(/C=C/c1cccs1)NC(=S)NNC(=O)c1ccccc1O	48	nt	-46	52*	89*	-2
CCOc1ccc(C(=O)c2cc([N+](=O)[O-])ccc2N2CCOCC2)cc1	34	nt	-33	33	91*	-8
O=S(=O)(c1ccc(F)cc1)N1CC[C@@H]2[C@H](CO)Nc3ccc(-c4ccccc4F)cc3[C@@H]21	nt	-8	nt	-10	-11	nt
O=C(Oc1ccc(/C=N/NC(=O)c2ccccc2F)cc1)c1ccccc1	-45	47*	47	-58	-66	13
CCc1cccc(NC(=O)Cn2cc3c(n2)CCCC3)c1	4	4	-6	-1	0	-3
C[C@@H](NC(=O)C[C@@H]1CC[C@@H](NS(=O)(=O)c2cccc(F)c2)[C@@H](CO)O1)c1ccccc1	nt	0	nt	nt	nt	nt
CN1C(=O)/C(=C\C(=O)c2cccs2)c2ccccc21	51	nt	-52	42	89*	3
Cc1ccc(S(=O)(=O)Nc2nc3ccccc3nc2NCc2ccco2)cc1	6	92*	-5	nt	nt	nt
CC(=O)c1cc(Cl)ccc1OCC(=O)NC1CCCC1	-48	52*	50	-53	-109	-3
C[C@@H]1CN([C@@H](C)CO)C(=O)c2cc(-c3ccncc3)cnc2O[C@H]1CN(C)Cc1ccc(Oc2ccccc2)cc1	nt	-8	nt	34	nt	nt
O=C(NCCc1ccccc1F)c1cccc2cccnc12	-80	66*	76	-81	-129	23
C[C@H](CO)N1C[C@H](C)[C@H](CN(C)S(=O)(=O)c2ccc(Cl)cc2)OCCCC[C@H](C)Oc2ccc(NS(=O)(=O)c3ccc(F)cc3)cc2C1=O	nt	9	nt	3	81*	nt
CCNC(=O)C1CCCN(C(=O)c2ccc(F)c(Cl)c2)CC1 (stereo not drawn)	nt	0	nt	-6	76*	-6
C[C@H](CO)N1C[C@H](C)[C@@H](CN(C)C(=O)C2CCOCC2)Oc2ncc(C3=CCCC3)cc2C1=O	nt	2	nt	-6	-20	nt
COc1ccccc1C=CC(=O)C=Cc1ccccc1OC	74*	38	-73	39	17	19
